SMILES strings stand for the structures. Inconclusive results are not listed. A call without a number means that no potency is given here. Unmarked numbers belong to inactive results. Activity calls are given as the source filed them. Calls come from the whole dose curve; as a rule, active = well fitted inhibition curve with a large enough effect; inconclusive = small, poorly fitted or top-dose-only effect; inactive = flat fitted curve, though single readings scatter.

Sequence of Calcium and integrin-binding protein 1 (Homo sapiens) (Q99828 whole entry, looked up): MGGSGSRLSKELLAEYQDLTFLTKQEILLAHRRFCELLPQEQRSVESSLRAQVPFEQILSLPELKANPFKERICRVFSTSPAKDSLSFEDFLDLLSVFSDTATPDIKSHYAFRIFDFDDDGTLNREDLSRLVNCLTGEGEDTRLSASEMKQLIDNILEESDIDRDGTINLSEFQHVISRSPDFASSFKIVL

The target in this assay is Calcium and integrin-binding protein 1 (Homo sapiens) (UniProt Q99828). Briefly: Primary qHTS for Identification of Calcium Integrin Binding Protein 1 (CIB1) Competitor (AID 1508620). Note: top concentration of the series differs between compounds. As to conditions: CIB1-GST / FITC-alphaIIb peptide fluorescence polarization; series mostly up to 114 µM. The method, boiled down:
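Fluorescence polarization competition: GST-tagged CIB1 (1 uM final) preincubated with compound 15 min at room temperature, then FITC-labelled alphaIIb peptide (100 nM final) added. After 15 min at room temperature, polarization read at Ex 480/Em 540.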
For `COc1cc(NC(=O)c2cc(C3CC3)on2)c(OC)cc1Cl`, the Potency result was “inactive”.
Take `O=C(COc1ccc2ccccc2c1Br)Nc1cccnc1`: the Potency result is “inactive”.
Still for that read-out and setting: the same measure for `O=C(C(Cc1cccc(C(F)(F)F)c1)NS(=O)(=O)c1cc(F)c2c(c1)CCNC2)N1CCCC1` (stereo not drawn): “inactive”; for `CC(C)=CCC[C@](C)(O[C@@H]1O[C@H](CO[C@@H]2OC[C@@H](O)[C@H](O)[C@H]2O)[C@@H](O)[C@H](O)[C@H]1O)[C@H]1CC[C@]2(C)[C@@H]1[C@H](O)C[C@@H]1[C@@]3(C)CC[C@H](O[C@@H]4O[C@H](CO)[C@@H](O)[C@H](O)[C@H]4O)C(C)(C)[C@@H]3CC[C@]12C`: “inactive”.
On to `CN1c2c(nc(N)[nH]c2=O)NC[C@@H]1CNc1ccc(C(=O)N[C@@H](CCC(=O)O)C(=O)O)cc1`, for which the Potency result was “inactive”.
Turning to `COC1C=C(C)C(O)(CO)C2(C)CCCC(C)(C)C12` (stereo not drawn), the Potency result is “inactive”.
Still for that read-out and setting: the same measure for `Cc1cc(NC(=O)c2cccc(NC(=O)/C=C/CN(C)C)c2)ccc1Nc1nccc(-c2cccnc2)n1`: “inactive”; for `COc1ccc(C2Oc3c(OC)cc(CCCO)cc3C2COC2OC(CO)C(O)C(O)C2O)cc1OC` (stereo not drawn): “inactive”; for `Cc1ccc(F)cc1S(=O)(=O)N[C@@H]1CCN(Cc2ccc(OC(C)C)cc2)C1`: “inactive”.
Still for that read-out and setting: with `O=C(Nc1nc2ccc([N+](=O)[O-])cc2s1)C1CCCCC1` the entry was “inactive”; with `COc1ccc([C@H]2Cc3cccc(O)c3C(=O)O2)cc1OC`, “inactive”.
Regarding `CN(c1ccc(NC(=O)Nc2ccccc2)cc1)S(=O)(=O)c1cnn(-c2ccc(F)cc2)c1`, the Potency result was “inactive”.
As for `CC12CCC3C1C(c1c(cc(O)c(C(=O)c4ccccc4)c1O)O2)C3(C)C` (stereo not drawn), the Potency result was “inactive”.
Still for that read-out and setting: with `COc1ccc(C2(N(C)C(=O)c3ccc(NC(=O)c4ccco4)cc3)CCOCC2)cc1` the entry was “inactive”.
Turning to `CC1(C(=O)Nc2ccc(F)nc2)CCCN1c1nc(Nc2cc(C3CC3)[nH]n2)c2cccn2n1` (stereo not drawn), the Potency result is “inactive”.
As for `C[C@@H]1O[C@@H](O[C@H]2[C@@H](OC(=O)[C@]34CCC(C)(C)CC3C3=CCC5[C@@]6(C)C[C@H](O)[C@H](O[C@@H]7O[C@H](CO)[C@@H](O)[C@H](O)[C@H]7O[C@@H]7OC[C@@H](O)[C@H](O)[C@H]7O)[C@@](C)(C(=O)O)C6CC[C@@]5(C)[C@]3(C)CC4)OC[C@H](O)[C@@H]2O)[C@H](O)[C@H](O)[C@H]1O[C@@H]1OC[C@@H](O)[C@H](O)[C@H]1O` (stereo partly drawn), the activity change, negative = inhibition was -5.44% [at 12.4 µM].
For the compound `CC(C)(C)c1ccc(C(=O)Nc2cn3cc(-n4ccnc4)ccc3n2)cc1`, the Potency entry was “inactive”.
`O=C(Nc1ccc(Cl)cc1)C1CCCN(C(=O)c2cccc(-c3ccco3)c2)C1` (stereo not drawn): the Potency result was “inactive”.
The same measure, in the same setting: the same measure for `CC(=O)OC1CC(C)C2(CCC3(CC(=O)OC3O)O2)C2(C)CCCC(C)(C)C12` (stereo not drawn): “inactive”.
`C#Cc1cccc(Nc2nc3cc(C(=O)O)ccc3c3cncnc23)c1`: the Potency result is “inactive”.
`C=C(C)C1CCC2(C(=O)O)CCC3(C)C(CCC4C5(C)C(C=O)C(O)C(C)(C)C5CCC43C)C12` (stereo not drawn): the Potency result is “inactive”.
Consider `COc1cc2ncnc(Oc3ccc(CC(=O)Nc4cnn(C(C)C)c4)cc3)c2cc1OC`, for which the Potency result is “inactive”.
Consider `Cc1csc2c(N[C@@H](C)CN3CCN(S(=O)(=O)c4ccc(Cl)c(Cl)c4)CC3)ncnc12`, for which the Potency result is “inactive”.
Same read-out and setting: with `CC1(NC(=O)c2ccc(C#Cc3cccc(F)c3)cn2)COC1` the entry was “inactive”.
On the same count and under the same terms, with `COc1ccc2nc(-c3cc(OC)c(OC)c(OC)c3)cc(C(=O)NCC(=O)Nc3ccc(C(C)=O)cc3)c2c1` the entry was “inactive”.
Still for that read-out and setting: the same measure for `C=C(C)[C@@H]1CC[C@]2(C(=O)O)CC[C@]3(C(=O)O)[C@H](CCC4[C@@]5(C)CCC(=O)C(C)(C)C5CC[C@]43C)C12` (stereo partly drawn): “inactive”.
As to `Nc1ncnc2c1c(-c1ccc(Oc3ccccc3)cc1)nn2[C@@H]1CCCNC1`, the Potency result is “inactive”.
In the case of `CCN1CCN(Cc2ccc(NC(=O)c3ccc(C)c(Oc4ncnc5[nH]c(C)cc45)c3)cc2C(F)(F)F)CC1`, the Potency entry is “inactive”.
`Cc1ccc(NC(=O)C(C)C)cc1C1CCN(Cc2ccc(Oc3ccc(F)c(F)c3)cc2)CC1`: the Potency result is “inactive”.
As for `CC(=O)N1CCN(CCOc2ccc(C3CCN(C4=Nn5c(nnc5C(F)(F)F)CC4)CC3)cc2)CC1`, the Potency result is “inactive”.
Same read-out and setting: with `COc1cc(-c2cn(C3CCc4c(F)cccc4N(CC(F)(F)F)C3=O)nn2)ccc1-n1cnc(C)c1` (stereo not drawn) the entry was “inactive”.
For the compound `O=C(OC1CN2CCC1CC2)N1CCc2ccccc2C1c1ccccc1` (stereo not drawn), the Potency result was “inactive”.
Still for that read-out and setting: with `CC(C)=CCCC1(C)C2CCC1(C)C(O)C2` (stereo not drawn) the entry was “inactive”; with `COc1ccc(NC(=O)c2ccc(C(=N)N(C)C)cc2)c(C(=O)Nc2ccc(Cl)cn2)c1`, “inactive”; with `CC(=O)OC[C@]12[C@H](OC(C)=O)[C@H](OC(=O)c3ccccc3)[C@@H]3[C@@H](OC(C)=O)[C@]1(OC3(C)C)[C@H](C)C[C@H](OC(C)=O)[C@@H]2OC(=O)c1ccccc1`, “inactive”.
The same measure, in the same setting: with `O=C(O)c1ccc(S(=O)(=O)N(Cc2ccc(OC(F)(F)F)cc2)c2ncc(C(F)(F)F)cc2Cl)cc1` the entry was “inactive”; with `O=C(NCCCc1ccccc1)C1CCC(CNS(=O)(=O)c2cccc3nsnc23)CC1` (stereo not drawn), “inactive”; with `COc1ccc(CCc2nc3cc(-c4c(C)noc4C)ccc3n2CC(C)N2CCOCC2)cc1Cl` (stereo not drawn), “inactive”.

For the origin of these results see PubChem BioAssay (NCATS).
